Screen size: about 190,000 compounds; about 1,300 (0.68%) were called active. The full list was thinned out, with actives kept by preference. A number with no mark means an inactive call. No stated cut-off is given here; in the data, active means inhibition above about 50%; inactive means the rest.

Sequence of Mannose-6-phosphate isomerase (Homo sapiens) (P34949 whole entry, looked up): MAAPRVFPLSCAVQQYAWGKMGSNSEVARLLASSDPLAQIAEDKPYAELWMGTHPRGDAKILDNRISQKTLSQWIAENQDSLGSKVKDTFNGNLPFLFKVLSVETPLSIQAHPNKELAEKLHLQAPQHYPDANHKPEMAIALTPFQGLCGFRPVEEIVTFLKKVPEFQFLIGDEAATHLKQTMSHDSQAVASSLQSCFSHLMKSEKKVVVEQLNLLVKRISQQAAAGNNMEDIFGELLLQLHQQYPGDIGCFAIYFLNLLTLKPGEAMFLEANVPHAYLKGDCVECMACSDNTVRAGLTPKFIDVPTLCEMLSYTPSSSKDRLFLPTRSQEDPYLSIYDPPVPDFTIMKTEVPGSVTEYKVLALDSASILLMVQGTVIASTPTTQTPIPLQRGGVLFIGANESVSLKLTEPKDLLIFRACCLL

The assay has as its target Mannose-6-phosphate isomerase (Homo sapiens) (UniProt P34949). The assay can be described thus: human PMI inhibitors, high substrate, primary screen, biochemical, fluorescence intensity, high mannose 6-phosphate (AID 1220). The following applies: recombinant PMI enzyme, coupled fluorescence intensity; at 20 µM; hits give high values.
What is called inhibition is the drop in the measured response relative to a control, in per cent. As for `CC(=O)Nc1ccc(C2(O)COc3ccccc3O2)cc1` (configuration not stated), the inhibition was -2%.

Take `COc1cc(C2Nc3ccc4ncccc4c3C3=C2C(=O)CCC3)cc(OC)c1O` (configuration not stated): the inhibition was 42.6%. As to `O=C(Oc1c(Cl)cc(Cl)c2cccnc12)N1CCOCC1`, the inhibition is 1.1%.

For the molecule `NC(=O)C1=C[C@@H](c2ccc(C(F)(F)F)cc2)C[C@@H](OCCCCO)O1`, the inhibition was 57.4% (active). In the case of `Cc1c(Br)c(=O)oc2c(Br)c(O)c(O)cc12` it was -33.8%; in that of `Nc1cc2c(cc1O)CCCC2`, 54.3% (active); in that of `Cc1cc([N+](=O)[O-])ccc1NCc1ccccc1[N+](=O)[O-]`, 21.5%. The same measure for `CCOc1cccc(OCCOc2ccc(C(=O)c3ccccc3)cc2)c1`: 10.2%. For `O=C(CN1CCN(c2ccc(O)cc2)CC1)NC(c1ccccc1)c1ccccc1`, the inhibition is 64% (active). In the case of `O=C(NCc1ccco1)c1cc2nc(C3CC3)cc(C(F)(F)F)n2n1` it was 8.5%. The same measure for `CCC1Cc2c(nc(N)c3c(N)nc(N4CCOCC4)c(C#N)c23)O1` (configuration not stated): 61.5% (active); for `O=C(Nc1ccc(S(=O)(=O)Nc2ncccn2)cc1)C1COc2ccccc2O1` (configuration not stated): 8.2%. The same measure for `Cc1ccc(S(=O)(=O)N2CCOCC2)cc1C(=O)Nc1ccccn1`: 4.2%. Turning to `CN(C)c1ccc2c(c1)OC(N)=C(C#N)C2c1cccc(F)c1` (configuration not stated), the inhibition is 25.2%. With `Cc1c(C(N)=O)sc2ncn(CC(=O)NCCc3ccccc3)c(=O)c12`, the inhibition is -8.4%. Consider `COc1ccc(CNC(=O)C(OC(=O)c2nsc(Cl)c2Cl)C(C)C)cc1` (configuration not stated), for which the inhibition was 14.4%. As to `CCN1CCc2c(OCC(=O)N3CCC(C)CC3)cccc2C1=O`, the inhibition was -8.8%. The same measure for `O=S(=O)(Nc1c(S(=O)(=O)c2ccccc2)c2nc3ccccc3nc2n1C1CCCCC1)c1ccccc1`: 59.7% (active).

Turning to `Nc1cc2c(cc1[N+](=O)[O-])OCO2`, the inhibition is 52.9% (active). The same measure for `COc1ccc(/C=N/NS(=O)(=O)c2ccc(C)cc2)cc1OC(=O)c1ccc(C)cc1`: -3.5%.

In the case of `CC1(N2CCOCC2)C(=O)c2ccccc2C1=O`, the inhibition is -17.3%. On to `COc1cc(OC)c(OC)cc1CN1CCN(Cc2ccc(SC)cc2)CC1`, for which the inhibition is 10.2%.

With `COc1ccc(CNC(=O)CN(c2ccccc2)S(=O)(=O)c2ccccc2[N+](=O)[O-])cc1`, the inhibition was -11.2%. On to `Cc1ccc(/C=C/C2=NN(C)C(=O)CC2)cc1`, for which the inhibition is -3.3%. Turning to `CCN(CC)C(=O)COC(=O)c1cc(-c2ccc(OC)cc2)nc2ccccc12`, the inhibition is 7%. On to `c1ccc2cc3c(NCCN4CCOCC4)ccnc3cc2c1`, for which the inhibition is 57% (active). Consider `COc1cc(C2NC(=O)NC(O)(C(F)(F)F)C2C(=O)c2ccc(Cl)cc2)ccc1O` (configuration not stated), for which the inhibition is 2.5%. The same measure for `COc1cccc(CN2CCN(C(=O)Nc3ccc([N+](=O)[O-])cc3)CC2)c1`: 10.7%; for `CCn1c(SCC(=O)N/N=C/c2cc(OC)c(O)c(OC)c2)nc2ccccc21`: -11%; for `COc1ccc(CNC(=O)COC(=O)/C=C/c2ccco2)cc1`: -4.8%. The same measure for `Cc1ccc(S(=O)(=O)N2CCCCC2)cc1NC(=O)COC(=O)C1CC2C=CC1C2` (configuration not stated): 11%. Take `Cc1cccc2cc(-c3nc4c(C)cccn4c3NCc3ccco3)c(=O)[nH]c12`: the inhibition was 1.7%. Consider `O=C1C=C(Nc2cccc(O)c2)CC(c2ccco2)C1` (configuration not stated), for which the inhibition is 12%.

In the case of `CC(C)n1nnnc1SCC(=O)NCc1ccc2c(c1)OCO2`, the inhibition is -4.5%. The same measure for `Cc1cc(C)cc(NC(=S)/C(=C(\[O-])c2ccc(Cl)s2)[n+]2cccc(C)c2)c1`: 51.9% (active); for `Cc1ccc(-c2cn3c(n2)SCC3)cc1`: 1%. On to `O=C(CCNC(=O)Cn1ccc2ccccc2c1=O)NCCCN1CCN(c2ccc(F)cc2)CC1`, for which the inhibition is -5.7%. In the case of `O=C(CCCn1c(=O)oc2ccccc21)NC1CCCCCC1` it was -6.9%; in that of `O=C(CNS(=O)(=O)c1ccccc1F)Nc1ccc(N2CCOCC2)cc1`, 1%. In the case of `Cc1nc2c(n1C1CCCCC1)C(=O)c1ccccc1C2=O` it was 35.4%; in that of `CCOC(=O)c1cc2c(ccn2C)n1Cc1ccccc1C`, 22.3%; in that of `COC(=O)C1=C(C)NC(=O)NC1c1ccc([N+](=O)[O-])o1` (configuration not stated), 10.9%.

For `CC1OC(Nc2ccc(N=Nc3ccccc3)cc2)C(O)C(O)C1O` (configuration not stated), the inhibition is 8.3%. With `COc1ccc2c(c1)OC13CCN(C)CC1C2C(C(=O)c1ccc(F)cc1)C(=O)N3` (configuration not stated), the inhibition was -3.5%. In the case of `COc1ccc(C2=COc3ccccc3C(=O)N2)cc1` it was -6.2%. The same measure for `COc1cc(/C=C(/NC(=O)c2ccccc2)C(=O)Nc2ccccc2)c([N+](=O)[O-])cc1OC`: 27.2%; for `CC(C)Cn1nc(NC(=O)C2CCCO2)c2cc3ccccc3nc21` (configuration not stated): 6.4%. For `O=[N+]([O-])/C=C/c1c(OCc2ccccc2)ccc2ccccc12`, the inhibition is 3.1%.

Consider `CC1CCCCC1NC(=O)CO/N=C/c1ccccc1OC(F)F` (configuration not stated), for which the inhibition was 5.8%. In the case of `Nc1ccccc1C(=O)N(Cc1ccccc1)Cc1ccccc1` it was -1.7%; in that of `O=C(CSc1nnc(SCc2cccc3ccccc23)s1)Nc1ccc(C(=O)O)cc1`, 10.4%. For `Cc1oc(C)c2c(=O)ccc3c(c12)OC(N)=C(C#N)C3c1ccccc1` (configuration not stated), the inhibition was 2.8%.

Regarding `Cn1c(CN2CCCCC2)nc2cc(NC(=O)c3ccc(F)cc3)ccc21`, the inhibition was 10.4%.

As to `COc1cc(C2CC(=O)N3CN(Cc4ccco4)CSC3=C2C#N)ccc1OCc1ccccc1` (configuration not stated), the inhibition was 74.4% (active). The same measure for `O=C(CSc1c2c(nc3cc(Cl)ccc13)CCCC2)NCCN1CCOCC1`: 2.2%. In the case of `O=C(CCCCn1c(=O)c2ccccc2n(CC(=O)Nc2cccc(F)c2)c1=O)NCc1ccco1` it was 9.4%; in that of `COc1ccc2ccccc2c1C(O)c1nccn1C` (configuration not stated), 64.7% (active). The same measure for `CCOC(=O)c1cccc(-c2ccc(C=O)o2)c1`: 7.1%; for `COc1ccc(C2C3=C(Nc4ncnn42)c2ccccc2CCC3)cc1` (configuration not stated): 3.7%; for `CCN(CC)S(=O)(=O)c1ccc(Cl)c(NC(=O)c2ccc(C#N)cc2)c1`: -3.1%. As to `Cc1ccc(S(=O)(=O)Nc2ccc(O)c(Sc3ncn[nH]3)c2)cc1`, the inhibition is 27.6%. In the case of `Cc1cnc(NC(=O)CC2CCCC2)s1` it was -13.1%. The same measure for `S=C(Nc1cccc2ccccc12)NC1CCCCC1`: 48.3%; for `CC(=O)Nc1cc(C(C)C)c(O)c(C(C)C)c1`: 6.7%; for `COc1cc(CNc2ccc(N3CCOCC3)cc2)cc(Br)c1OC`: 9.3%. In the case of `CC1CCC(C(C)C)C(OP(=O)(c2ccc(N(C)C)cc2)C(O)c2cccnc2)C1` (configuration not stated) it was -4.5%.

As for `NNC(=O)c1cc2c(s1)CCCCCC2`, the inhibition is -2.3%. For the molecule `CC1CCC(C(C)C)C(OCC[N+](C)(C)C)C1` (configuration not stated), the inhibition was 8.9%. As for `O=C(NCC1OCCCN1S(=O)(=O)c1cc(F)ccc1F)C(=O)NC1CCCCC1` (configuration not stated), the inhibition is -0.8%. The same measure for `CC(=O)Cc1nsc(NC(=O)c2ccccc2)n1`: 6.4%; for `O=C(COC(=O)c1sc2cc(F)ccc2c1Cl)Nc1ncc(Cl)cc1Cl`: 13.4%. For the molecule `CC(C)OC(=O)CSc1nnc2c(n1)[nH]c1ccc(F)cc12`, the inhibition is -5.2%.

As for `CCN(CC)c1ccc(N=Cc2c(C)[nH]c3ccccc23)cc1`, the inhibition was 69.7% (active). In the case of `CC1(C)Cc2ccccc2C(/C(=N/O)C(N)=O)=N1` it was 5.1%. As for `Cc1ccc(C)c(N=Cc2ccc(-c3ccc([N+](=O)[O-])cc3)o2)c1`, the inhibition is 10.6%.

Take `OC(COc1ccc2c(c1)OCO2)CN1CCN(c2ccc(F)cc2)CC1` (configuration not stated): the inhibition was -1%.

As for `Oc1cc2c(cc1C(c1ccc(Br)cc1)N1CCCC1)OCO2` (configuration not stated), the inhibition was 68.1% (active).

Take `COc1cc(OC)c(C2CC(=O)N3CN(c4ccccc4)CSC3=C2C#N)cc1OC` (configuration not stated): the inhibition is 31.4%.

As for `CCOc1cc(/C=C2\C(=O)N(Cc3ccco3)C(C)=C2C(=O)OC)ccc1O`, the inhibition was 68.2% (active). In the case of `COc1ccc(S(=O)(=O)N2CCCCC2)cc1NC(=S)Nc1cccc(Cl)c1C` it was 7.7%; in that of `CN(C)c1ccc(/C=C/C=N/Nc2nc(N3CCOCC3)nc(N3CCOCC3)n2)cc1`, 8.9%.

Turning to `Cc1cccc(N=C2NN=C(c3c(C)[nH]c4ccccc34)CS2)c1`, the inhibition is -7%. Take `Oc1ccc(NCc2ccccc2OCc2ccccc2F)cc1`: the inhibition was 25%.

Take `CN(C)c1ccc(/C=N/O)cc1`: the inhibition is 44.3%. In the case of `Cc1ccccc1NC(=O)C1CCCN(S(=O)(=O)c2c(C)noc2C)C1` (configuration not stated) it was -2.1%.

Turning to `N#CC1=C(N)SC(N)=C(C#N)C1c1c(Cl)cccc1Cl`, the inhibition is 6%. With `O=C(c1ccc(Br)o1)N1CCN=C1SCc1cccnc1`, the inhibition was 2.2%. `COc1cc(CNc2ccc(N3CCN(C(C)=O)CC3)cc2)ccc1OCc1ccccc1`: the inhibition is 38.7%. In the case of `COc1ccc(N2C(=O)CSC(c3ccccc3)C2=O)cc1` (configuration not stated) it was 4.1%; in that of `O=C(OCCOCCN=C1NS(=O)(=O)c2ccccc21)C1CC(=O)N(c2ccccc2)C1` (configuration not stated), -2.6%; in that of `CCOc1ccc(-c2csc(N)c2C(=O)OC)cc1`, 19.4%. The same measure for `CCN1C2=C(C(=O)CCC2)C(c2ccc(O)cc2)C2=C1CCCC2=O`: -9.2%; for `O=C(CN1CCCCC1)N1c2ccccc2Oc2ccccc21`: -7.7%; for `COc1ccccc1OCC(=O)Nn1c(=S)[nH]c2ncccc2c1=O`: -3.7%. With `NC(=O)c1cccc(S(=O)(=O)N2CC(c3ccccc3)CC2=O)c1` (configuration not stated), the inhibition was 5.1%. The same measure for `COc1cc(C2Nc3ccc4ncccc4c3C3=C2C(=O)CCC3)cc(OC)c1OC` (configuration not stated): 52.8% (active); for `O=C(Nc1nc(-c2ccc(Cl)cc2)cs1)NC1CCCCC1`: -7.6%. In the case of `CC(C)C(=O)Nc1cccc(-c2csc(-c3ccccc3)n2)c1` it was 11.9%. The same measure for `C=CCn1c(SCC(N)=O)nnc1-c1cccc(Br)c1`: 1%; for `O=C(Cn1ccc([N+](=O)[O-])n1)N1CCc2ccccc21`: 6.2%; for `O=C1C2C3C=CC(C3)C2C(=O)N1CNc1ccccc1` (configuration not stated): -1%. With `CCOC(=O)c1cc(C(=O)c2ccccc2O)cn2c(=O)c3c(C)c(C)sc3nc12`, the inhibition is 16.1%.

Source of the values: PubChem BioAssay AID1220 (Sanford-Burnham Center for Chemical Genomics, 2008).
